# Results reported in PubChem BioAssay AID596 (National Center for Advancing Translational Sciences (NCATS), 2007).
# Hit rate of the full screen: of about 71,000 compounds, about 1,400 (2%) were called active. Another 3% or so got no clear call; they are omitted. The list comes from a sample in which actives are over-represented; it also holds similar structures and randomly drawn compounds. Unmarked numbers belong to inactive results. The call rests on the fitted dose curve; in most records, active means well fitted curve in the direction sought with a large enough effect; inconclusive means small, poorly fitted or top-dose-only effect; inactive means no such curve, though single readings can be large or run the other way.
# Target: Microtubule-associated protein tau (Homo sapiens) (UniProt P10636)
# Sequence (P10636 whole entry, looked up): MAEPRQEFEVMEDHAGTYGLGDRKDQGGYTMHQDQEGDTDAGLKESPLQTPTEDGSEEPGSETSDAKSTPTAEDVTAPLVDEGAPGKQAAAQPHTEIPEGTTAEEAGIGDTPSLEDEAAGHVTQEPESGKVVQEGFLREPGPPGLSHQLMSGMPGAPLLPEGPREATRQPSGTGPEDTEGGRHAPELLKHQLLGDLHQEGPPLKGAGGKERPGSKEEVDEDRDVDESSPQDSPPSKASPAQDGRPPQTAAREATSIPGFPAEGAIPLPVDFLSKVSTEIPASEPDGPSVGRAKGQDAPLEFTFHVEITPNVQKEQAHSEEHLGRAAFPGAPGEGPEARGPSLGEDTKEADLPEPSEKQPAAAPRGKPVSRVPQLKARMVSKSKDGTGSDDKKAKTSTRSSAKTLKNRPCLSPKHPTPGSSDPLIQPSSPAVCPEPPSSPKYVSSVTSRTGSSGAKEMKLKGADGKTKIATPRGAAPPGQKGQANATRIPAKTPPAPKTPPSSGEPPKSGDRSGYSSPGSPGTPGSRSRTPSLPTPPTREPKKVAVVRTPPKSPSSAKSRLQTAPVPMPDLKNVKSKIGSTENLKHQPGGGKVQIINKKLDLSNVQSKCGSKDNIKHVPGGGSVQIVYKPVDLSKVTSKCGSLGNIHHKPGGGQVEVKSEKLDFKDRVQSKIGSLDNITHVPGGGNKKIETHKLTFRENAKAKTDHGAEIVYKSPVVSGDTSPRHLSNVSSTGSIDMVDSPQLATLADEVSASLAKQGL
# Experiment: qHTS Assay for Tau Filament Binding;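 further: actives lower thioflavin S fluorescence by blocking filaments or displacing dye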
# Details: recombinant tau filaments, thioflavin S fluorescence, 15 h, filaments grown with octadecylsulfate alongside compound; series mostly up to 57.1 µM; activity change, negative = inhibition: at the top concentration
# Summary of the method: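 ThS-based fibril read: tau 1 uM final, inducer ODS 30 uM final, 37 C for 15 h, ex 450/em 510 nm.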
# On the % scale 0 is the no-effect control and ±100 the full control effect; potency means the concentration at half of the fitted maximal effect.
SMILES,"activity change, negative = inhibition",Potency
N/C(=N\c1nc2ccccc2o1)NC(=O)C(Cc1ccccc1)N1C(=O)c2ccccc2C1=O (stereo unspecified),,12.6 µM (active)
C/C=C/C=C/C(=O)O,-9.3%,
Cc1cccc(C(=O)O)c1,0.9%,
CCOC(=O)C(C)Oc1cccc2c(=O)n(CC(=O)N3CCc4ccccc43)ccc12 (stereo unspecified),40.3%,
Cc1cccn2c(=O)c3cc(C(=O)NCc4ccccn4)n(C)c3nc12,9.9%,
Cc1c(C)c2c(c(C)c1O)CC[C@@](C)(CN1CCN(c3cc(N4CCCC4)nc(N4CCCC4)n3)CC1)O2,,12.6 µM (active)
Cn1c(=O)c(CCc2ccccc2)nc2cnc(Nc3ccccc3)nc21,102%,
COc1ccc(OC)c(Nc2nc(-c3ccc(O)c(O)c3)cs2)c1,,20 µM (active)
COC(=O)[C@@]1(Cc2ccc(F)cc2)[C@@H]2[C@@H](CC(=O)[C@H]2CC(=O)C(=O)N2CCCC2)CN1C(=O)c1ccccc1,-4.8%,
Oc1ccc(-c2csc(Nc3cccnc3)n2)cc1,-0.1%,
CN(C)C(=O)/N=N\C(=O)N(C)C,-7.5%,
Brc1ccc(OCCn2ccnc2)cc1,-24.1%,
CCCC(=O)Nc1c(O)c2ccccc2[nH]c1=O,0.1%,
COc1ccc(-c2n[nH]c(C)c2-c2ccc(OC)c(OC)c2)c(O)c1,1.1%,
CCSc1ncnc2c(C#N)c3n(c12)CCCCC3,11.1%,
CCC[C@@H]1C[C@@]1(CCC)C(NS(=O)(=O)c1cccc2cccnc12)c1ccc(Cl)cc1 (stereo partly specified),-15.3%,
CCOC(=O)CSc1nc2c(sc(=S)n2CCc2ccccc2)c(=O)n1Cc1ccco1,98.7%,
O=C(CN1CCN(c2ccc(F)cc2)CC1)Nc1cccc(C(F)(F)F)c1,-3.8%,
COc1ccccc1-c1nc(NCc2cccs2)c2ccccc2n1,,2.51 µM (active)
CC(Cc1ccccc1)C(=O)N(C)Cc1ccccc1 (stereo unspecified),-18.4%,
CCC1(C)Cc2c(sc3nc4n(c(=O)c23)CCCS4)CO1 (stereo unspecified),-15.1%,
CC(Sc1nc2ccccc2c(=O)n1Cc1ccco1)C(=O)c1ccccc1 (stereo unspecified),14.2%,
COc1ccc(-n2c(=O)c(C)nc3cnc(N4CCOCC4)nc32)cc1,-8.4%,
CCOc1ccc(NC(=O)CCS(=O)(=O)c2cccc3nsnc23)cc1,-9.9%,

SMILES,"activity change, negative = inhibition",Potency
CC1CCCC(NC(=O)CSc2nccn2C)C1C (stereo unspecified),9%,
COc1ccccc1-c1nc(N2CCN(C)CC2)c2ccccc2n1,-25.5%,
CCCC(=O)Nc1cc(OCC)c(NC(=O)NC2CCCCC2)cc1OCC,0.7%,
CCCCn1c(SCC(=O)NCC2CCCO2)nc2ccc(N3CCOCC3)cc2c1=O (stereo unspecified),,15.8 µM (active)
O=C1c2ccccc2C(=O)N1CCCSc1ccccc1,-2.3% [at 11.4 µM],
COc1ccc(N=Cc2c(O)[nH]c3ccccc23)cc1OC,,12.6 µM (active)
COc1ccc(Cc2nnc(NS(=O)(=O)Cc3ccccc3)s2)cc1,-0.8%,
c1ccc(CSc2nnc(-c3ccco3)c(-c3ccco3)n2)cc1,,7.94 µM (active)
COC(=O)C1(Cc2ccccc2)C=C2C(=C(C)C(=O)C2C)CN1 (stereo unspecified),21.1%,
Cc1nn2c3ccccc3nc2n(C)c1=O,-16.6%,
O=c1c(CCc2ccccc2)nc2cncnc2n1C1CC1,-4.1%,
c1ccc(CSc2nnc(-c3ccco3)n2Cc2ccccc2)cc1,6.8%,
COc1cc(-c2nn3c(-c4cccc(C)c4)nnc3s2)cc(OC)c1OC,38.8%,
N#Cc1ccc(COC(=O)Cn2nnc(-c3ccccc3)n2)cc1,-11.5%,
CCc1nnc(NC(=O)CSc2nnc(Cc3ccccc3)n2-c2ccc(OC)cc2)s1,-7.8%,
N#Cc1nc(N)nc(N(c2ccccc2)c2ccccc2)n1,,7.94 µM (active)
O=c1nc(N2CCOCC2)nc2n1CCO2,-11.4%,
Cc1cc(C)c2c(n1)nn1c(N3CCOCC3)cc(C)nc21,18.9%,
CCOc1ccccc1C(=O)NCc1ccco1,20.9%,
c1ccc(-c2cc(-c3nnc4sc(-c5ccccn5)nn34)[nH]n2)cc1,,1 µM (active)
CC[N+](C)(CC)CCC[n+]1c(-c2ccccc2)c2cc(N)ccc2c2ccc(N)cc21,,1.58 µM (active)
Cc1cc(=O)oc(C)c1C(=O)Nc1cnc2ccccc2c1,288%,
CCN(CC)S(=O)(=O)N1CCC(C(=O)NC(C)CCc2ccccc2)CC1 (stereo unspecified),6%,
COc1cccc(Cn2c(=O)c(C)nc3cnc(Oc4ccccc4)nc32)c1,-14.4%,

SMILES,"activity change, negative = inhibition",Potency
COc1cccc(Nc2ncc3ncc(=O)n(C4CC4)c3n2)c1,,12.6 µM (active)
C[C@]1(C(=O)NCCc2c[nH]c3ccccc23)C=C[C@@H](Cc2ccccc2)N1C(=O)c1ccccc1,78.2%,
Cc1cccc(OCC(O)Cn2c(=N)n(CCN3CCOCC3)c3ccccc32)c1 (stereo unspecified),16%,
CCCCCCc1ccc(O)cc1O,-23.7%,
N#Cc1c(N)sc2c1CCN(C(=O)OCc1ccccc1)C2,,15.8 µM (active)
O=C(CSc1nnc(-c2cccnc2)n1Cc1ccco1)c1ccc(Cl)cc1,1.3%,
COc1ccccc1-c1cc(NCc2cccs2)ncn1,-0.6%,
CN(C(=O)COc1ccccc1)c1nnc(-c2ccncc2)s1,-17.9%,
CC(=O)N1CCC(C(=O)Nc2nc(-c3ccccc3)ns2)CC1,,10 µM (active)
CCNC(=S)NCC,-11.9%,
CCC(C)(C)n1nnnc1C(c1ccccc1OC)N1CCSCC1 (stereo unspecified),-8.9%,
COc1cccc(-c2nc(Nc3ccncc3)c3ccccc3n2)c1,105%,
CC(c1ccccc1)n1c(NCCCn2ccnc2)nc2c1c(=O)[nH]c(=O)n2C (stereo unspecified),-3.1%,
CCc1c(C)nc(N)n2c(SCC(=O)N3CCN(c4ccccc4)CC3)nnc12,1.5%,
Oc1ccc(O)c2c(O)cccc12,,5.01 µM (active)
CC(C)CNS(=O)(=O)c1ccc(OCC(=O)Nc2ccc3c(c2)OCO3)c(Cl)c1,101%,
Cc1cc(C)cc(N)c1,11.7%,
COC(=O)CCNc1ccc2c(c1)OCCO2,1.2%,
COCCNc1cc(-c2c(C)noc2C)ncn1,-2.4%,
COc1ccc(N)c(C)c1,-6.8%,
CC(=O)OCC(COC(C)=O)OC(C)=O,-6.1%,
O=C1C(=O)N(CCN2CCOCC2)C(c2ccccn2)/C1=C(/O)c1ccc(Cl)cc1 (stereo unspecified),64.6%,
Cc1cc2ccccc2n2c(SCC(=O)N3CCN(C(=O)c4ccco4)CC3)nnc12,6%,
